From PubChem BioAssay (EPA / NIEHS) come the findings set out here.

Assay [1] can be described thus: ATG_CRE_CIS: Attagene CIS-FACTORIAL HepG2 Assay for human cAMP Responsive Element (CRE) binding protein 3 (AID 2282926). To be noted: HepG2 CRE cis-reporter, Attagene multiplexed mRNA; actives raise or lower the signal. The gist of the method:
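Assay format: transient reporter transfection of HepG2, 24 h treatment, total RNA isolation with DNase I step. Reporter abundance read by fluorescence after PCR and capillary separation; DMSO-normalised gain or loss fitting.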

The target in assay [2] is CCAAT/enhancer-binding protein beta (Homo sapiens) (UniProt P17676). The experiment in a line: ATG_C_EBP_CIS: Attagene CIS-FACTORIAL HepG2 Assay for human CCAAT/Enhancer Binding Protein (C/EBP) beta (AID 2282927). To be noted: HepG2 Attagene cis-factorial transcription factor reporter; actives raise or lower the signal. The gist of the method: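 Following a 24 h incubation with test chemical, transfected HepG2 cells yielded RNA whose reporter transcripts were quantified by RT-PCR and fluorescent capillary electrophoresis, with DMSO serving as baseline for bidirectional fitting.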

A short description of assay [3]: ATG_CMV_CIS: Attagene CIS-FACTORIAL HepG2 Assay for human CMV (Internal Marker) (AID 2282928).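 Note: endpoint acts as a background internal control marker rather than a target.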 Particulars: HepG2 CMV promoter reporter, transcription factor profiling; actives raise or lower the signal. The gist of the method:
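Fluorescence intensity of RT-PCR-derived reporter fragments, resolved by capillary electrophoresis, gives the signal. HepG2 liver cells bearing transfected cis-element reporters were treated 24 h; activity in either direction was fit relative to DMSO-treated controls.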

Assay [4] in a line: ATG_DR4_LXR_CIS: Attagene CIS-FACTORIAL HepG2 Assay for human Liver X Receptor (LXR), DR4 submotif (AID 2282929). Particulars: HepG2 Attagene DR4 cis-reporter, mRNA transcription; actives raise or lower the signal. In outline:
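Cells were transfected with multiple reporter transcription units, exposed to chemicals for 24 hours, then lysed for RNA. Reporter mRNA induction was measured by RT-PCR with capillary electrophoresis detection and fitted in both directions relative to DMSO.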

Assay [5] deals with Aryl hydrocarbon receptor (Homo sapiens) (UniProt P35869). The experiment in a line: ATG_Ahr_CIS: Attagene CIS-FACTORIAL HepG2 Assay for human Aryl Hydrocarbon Receptor (Ahr) (AID 2282930). To be noted: HepG2 AhR cis-factorial reporter transcription; actives raise or lower the signal. The gist of the method:
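Values derive from bidirectional fitting against DMSO negative control. Underlying signal: cis-element reporter mRNA in transiently transfected HepG2, harvested 24 h post-dose and measured by RT-PCR plus capillary electrophoresis.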

Assay [6] in a line: ATG_AP_2_CIS: Attagene CIS-FACTORIAL HepG2 Assay for human Activator Protein 2 (AP-2) (AID 2282932). To be noted: HepG2 AP-2 cis-reporter, Attagene transcription factor profiling; actives raise or lower the signal. In outline:
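Cells (HepG2) transfected with promoter-driven reporter constructs, treated 24 h. Total RNA reverse-transcribed, reporter cDNA PCR-amplified, FAM-labelled by primer extension, digested, resolved by capillary electrophoresis. Activity fitted both directions versus DMSO.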

Assay [7] is described as follows: ATG_BRE_CIS: Attagene CIS-FACTORIAL HepG2 Assay for human Bone Morphogenetic Protein (BMP) Response Element (BRE) (AID 2282933). Particulars: HepG2 BMP response element reporter, Attagene transcription factor profiling; actives raise or lower the signal. The gist of the method: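 A HepG2 multiplex reporter system measured inducible reporter mRNA 24 h post-dosing. Detection: RT-PCR, 6-FAM primer extension, HpaI digestion, capillary electrophoresis. Activity fitted bidirectionally relative to DMSO.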

Assay [8] deals with Retinoic acid receptor alpha (Homo sapiens) (UniProt P10276). The experiment in a line: ATG_DR5_RAR_CIS: Attagene CIS-FACTORIAL HepG2 Assay for human Retinoic Acid Receptor Alpha (RARE), DR5 submotif (AID 2282934).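 For AC50: reporter responds to endogenous RAR alpha beta and gamma in HepG2 not RARA alone.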 Particulars: HepG2 Attagene cis-factorial RARE DR5 reporter, mRNA; actives raise or lower the signal. In outline: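 Endpoint fitted in both directions relative to DMSO as negative control. It reflects DR5 cis-element reporter mRNA induction in transiently transfected HepG2 cells, measured 24 h after dosing through RT-PCR and fluorescent capillary electrophoresis.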

In assay [9] the target is Transcription factor E2F1 (Homo sapiens) (UniProt Q01094). The experiment in a line: ATG_E2F_CIS: Attagene CIS-FACTORIAL HepG2 Assay for human E2F Transcription Factor 1 (AID 2282935). Particulars: HepG2 Attagene cis-reporter, E2F reporter RNA transcripts; actives raise or lower the signal. The gist of the method:
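First, HepG2 cells were transfected with reporter transcription units. Next, they were dosed for 24 h. Then RNA was isolated, converted to cDNA, PCR-amplified, FAM-labeled, HpaI-digested and analyzed by capillary electrophoresis.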

Assay [10] is described as follows: ATG_E_Box_CIS: Attagene CIS-FACTORIAL HepG2 Assay for human Enhancer Box (E-box) (AID 2282936). Particulars: HepG2 E-box cis-reporter transcription, actives raise or lower the signal. The gist of the method:
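Endogenous transcription factor activity was sensed in human HepG2 liver cells through transfected cis-promoter reporter units. After 24 h of dosing, total RNA was reverse-transcribed and reporter cDNA resolved by capillary electrophoresis.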

Assay [11] can be described thus: ATG_M_61_CIS: Attagene CIS-FACTORIAL HepG2 Assay for M61 Transcription Factor (Internal Marker) (AID 2282937). To be noted: HepG2 Attagene CIS-FACTORIAL M61 internal marker reporter; actives raise or lower the signal. The gist of the method:
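Cells were transfected with reporter units under cis-regulatory promoters, treated with chemicals for 24 h, then lysed for RNA. Reporter transcripts were quantified by RT-PCR and capillary electrophoresis, and activity was fitted bidirectionally against DMSO.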

Assay [12] in a line: ATG_EGR_CIS: Attagene CIS-FACTORIAL HepG2 Assay for human Early Growth Response 1 (EGR1) (AID 2282938). To be noted: HepG2 Attagene CIS-FACTORIAL EGR reporter mRNA; actives raise or lower the signal. In outline:
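Endogenous TF activity in HepG2 liver cells was gauged through cis-promoter reporter constructs transiently transfected. After 24 h dosing, reporter mRNA was quantified by RT-PCR and capillary electrophoresis, and curves fitted in both directions versus DMSO.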

A short description of assay [13]: ATG_M_19_CIS: Attagene CIS-FACTORIAL HepG2 Assay for M19 Transcription Factor (Internal Marker) (AID 2282939). Particulars: HepG2 Attagene CIS-FACTORIAL M19 internal marker reporter; actives raise or lower the signal. The gist of the method: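 Chemical-treated HepG2 (24 h) with MRTU constructs; reporter transcripts detected by fluorescent RT-PCR fragment analysis on capillary electrophoresis. Internal background marker, DMSO as baseline.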

Assay [14] is described as follows: ATG_Ets_CIS: Attagene CIS-FACTORIAL HepG2 Assay for human Erythroblast Transformation Specific (ETS) (AID 2282941). Particulars: HepG2 ETS cis-reporter transcription, actives raise or lower the signal. In outline:
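Multiplexed reporter transcript profiling: HepG2, 24 h treatment, total RNA to cDNA, PCR, 6-FAM labelling, HpaI cut, capillary electrophoresis. Gain- or loss-of-signal fitted against DMSO.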

Assay [15] has as its target Hepatocyte nuclear factor 3-beta (Homo sapiens) (UniProt Q9Y261). The experiment in a line: ATG_FoxA2_CIS: Attagene CIS-FACTORIAL HepG2 Assay for human Forkhead box A2 (FOXA2) (AID 2282942). To be noted: HepG2 cis-reporter transcription factor activity, 24 h; actives raise or lower the signal. The gist of the method: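 Endogenous transcription factor activity was read in HepG2 cells carrying transiently transfected cis-promoter reporter units. After 24 h dosing, reporter mRNA was quantified by RT-PCR and capillary electrophoresis, and values fitted bidirectionally versus DMSO.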

Assay [16] in a line: ATG_FoxO_CIS: Attagene CIS-FACTORIAL HepG2 Assay for human Forkhead box O (FoxO) (AID 2282943). Particulars: HepG2 Attagene cis-reporter, FoxO element, mRNA; actives raise or lower the signal. The gist of the method: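 Values reflect reporter mRNA induction or loss in HepG2 cells 24 h post-dosing, fitted bidirectionally with DMSO as negative control and baseline. Detection used RT-PCR and fluorescence capillary electrophoresis.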

Assay [17] can be described thus: ATG_GATA_CIS: Attagene CIS-FACTORIAL HepG2 Assay for human GATA Binding Protein (AID 2282944). To be noted: HepG2 GATA cis-element reporter, Attagene multiplex mRNA; actives raise or lower the signal. The gist of the method: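 Transfected cis-reporter HepG2 cells were treated with chemicals for 24 hours. Total RNA was then converted to cDNA, amplified with reporter-specific primers and analysed by fluorescent capillary electrophoresis, using DMSO-treated wells as baseline.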

Assay [18] is described as follows: ATG_GLI_CIS: Attagene CIS-FACTORIAL HepG2 Assay for human Zinc Finger Protein GLI1 (AID 2282945). To be noted: HepG2, Attagene cis-factorial reporter mRNA, GLI element; actives raise or lower the signal. In outline:
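HepG2 cells transiently transfected with cis-promoter multiplexed reporter units report endogenous transcription factor activity. After 24 h chemical exposure, reporter mRNA was quantified by RT-PCR, 6-FAM labelling, HpaI digestion and capillary electrophoresis, with bidirectional fitting against DMSO.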

Assay [19] can be described thus: ATG_AP_1_CIS: Attagene CIS-FACTORIAL HepG2 Assay for human Activator Protein 1 (AP-1) (AID 2282931). To be noted: HepG2 Attagene cis-factorial AP-1 reporter mRNA; actives raise or lower the signal. In outline: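 Endogenous transcription-factor activity in human HepG2 liver cells is read through a cis-promoter reporter transcript, sampled 24 h after dosing. Detection uses RT-PCR with capillary electrophoresis; values come from bidirectional fitting relative to DMSO.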

Calls of active or inactive are those of the source. Rule for the calls: active = hit-call score of the fitted dose curve at least 0.9, where 1 is the maximum; inactive = score below 0.9.

Aryl hydrocarbon receptor (Homo sapiens), sequence (P35869 whole entry, looked up): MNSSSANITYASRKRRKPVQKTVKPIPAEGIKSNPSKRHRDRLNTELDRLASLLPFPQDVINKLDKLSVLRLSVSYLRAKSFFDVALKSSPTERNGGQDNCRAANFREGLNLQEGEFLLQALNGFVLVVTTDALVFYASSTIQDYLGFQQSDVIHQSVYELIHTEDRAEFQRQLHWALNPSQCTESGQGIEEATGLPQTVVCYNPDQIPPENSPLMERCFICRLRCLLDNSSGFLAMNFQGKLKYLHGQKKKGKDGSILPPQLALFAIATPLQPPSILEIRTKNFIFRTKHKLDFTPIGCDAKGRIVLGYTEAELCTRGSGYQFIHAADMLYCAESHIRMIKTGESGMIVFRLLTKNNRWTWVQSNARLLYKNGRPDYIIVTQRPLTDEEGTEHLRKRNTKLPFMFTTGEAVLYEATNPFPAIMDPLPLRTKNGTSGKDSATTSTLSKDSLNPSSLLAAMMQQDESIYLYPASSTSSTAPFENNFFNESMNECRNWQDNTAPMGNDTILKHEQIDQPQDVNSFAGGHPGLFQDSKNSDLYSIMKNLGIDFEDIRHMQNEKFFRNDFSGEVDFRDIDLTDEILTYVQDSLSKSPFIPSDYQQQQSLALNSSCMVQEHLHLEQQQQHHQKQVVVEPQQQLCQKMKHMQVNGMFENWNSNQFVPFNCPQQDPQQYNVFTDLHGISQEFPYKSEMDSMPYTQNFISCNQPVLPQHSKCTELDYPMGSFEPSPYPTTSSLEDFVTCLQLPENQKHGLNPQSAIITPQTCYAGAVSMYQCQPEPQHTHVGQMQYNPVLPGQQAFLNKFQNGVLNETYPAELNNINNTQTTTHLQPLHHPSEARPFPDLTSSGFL
Retinoic acid receptor alpha (Homo sapiens), sequence (P10276 whole entry, looked up): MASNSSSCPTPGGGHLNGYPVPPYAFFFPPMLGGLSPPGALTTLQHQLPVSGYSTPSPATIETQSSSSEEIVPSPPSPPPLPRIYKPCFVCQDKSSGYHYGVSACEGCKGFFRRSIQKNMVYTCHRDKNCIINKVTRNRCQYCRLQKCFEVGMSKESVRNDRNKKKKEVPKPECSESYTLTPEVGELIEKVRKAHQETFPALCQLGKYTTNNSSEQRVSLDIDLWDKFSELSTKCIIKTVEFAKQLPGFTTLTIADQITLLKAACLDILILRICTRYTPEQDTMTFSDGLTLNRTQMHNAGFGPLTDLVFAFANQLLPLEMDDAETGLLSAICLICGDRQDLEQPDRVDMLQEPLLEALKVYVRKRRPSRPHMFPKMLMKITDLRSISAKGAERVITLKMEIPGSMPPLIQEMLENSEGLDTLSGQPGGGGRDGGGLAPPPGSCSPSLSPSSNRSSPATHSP
CCAAT/enhancer-binding protein beta (Homo sapiens), sequence (P17676 whole entry, looked up): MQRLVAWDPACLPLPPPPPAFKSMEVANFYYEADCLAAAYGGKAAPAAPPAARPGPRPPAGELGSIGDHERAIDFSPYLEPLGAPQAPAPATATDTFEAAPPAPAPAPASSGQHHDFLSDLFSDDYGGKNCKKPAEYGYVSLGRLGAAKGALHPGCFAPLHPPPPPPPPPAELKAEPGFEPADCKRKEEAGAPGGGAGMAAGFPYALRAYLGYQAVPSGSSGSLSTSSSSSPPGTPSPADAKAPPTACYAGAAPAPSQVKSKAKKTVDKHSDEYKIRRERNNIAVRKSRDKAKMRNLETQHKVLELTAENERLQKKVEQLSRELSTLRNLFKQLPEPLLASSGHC
Hepatocyte nuclear factor 3-beta (Homo sapiens), sequence (Q9Y261 whole entry, looked up): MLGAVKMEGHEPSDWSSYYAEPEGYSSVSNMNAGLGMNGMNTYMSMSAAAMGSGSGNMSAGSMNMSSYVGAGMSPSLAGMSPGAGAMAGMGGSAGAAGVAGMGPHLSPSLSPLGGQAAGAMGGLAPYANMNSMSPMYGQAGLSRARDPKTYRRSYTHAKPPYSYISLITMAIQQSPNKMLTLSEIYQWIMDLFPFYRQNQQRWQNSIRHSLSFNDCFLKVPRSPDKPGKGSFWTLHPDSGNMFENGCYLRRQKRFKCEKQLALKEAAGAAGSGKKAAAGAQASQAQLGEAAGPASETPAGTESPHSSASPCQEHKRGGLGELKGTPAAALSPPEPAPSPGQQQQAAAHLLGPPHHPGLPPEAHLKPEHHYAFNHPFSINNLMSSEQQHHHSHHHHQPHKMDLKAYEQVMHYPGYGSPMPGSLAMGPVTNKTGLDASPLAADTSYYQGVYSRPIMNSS
Transcription factor E2F1 (Homo sapiens), sequence (Q01094 whole entry, looked up): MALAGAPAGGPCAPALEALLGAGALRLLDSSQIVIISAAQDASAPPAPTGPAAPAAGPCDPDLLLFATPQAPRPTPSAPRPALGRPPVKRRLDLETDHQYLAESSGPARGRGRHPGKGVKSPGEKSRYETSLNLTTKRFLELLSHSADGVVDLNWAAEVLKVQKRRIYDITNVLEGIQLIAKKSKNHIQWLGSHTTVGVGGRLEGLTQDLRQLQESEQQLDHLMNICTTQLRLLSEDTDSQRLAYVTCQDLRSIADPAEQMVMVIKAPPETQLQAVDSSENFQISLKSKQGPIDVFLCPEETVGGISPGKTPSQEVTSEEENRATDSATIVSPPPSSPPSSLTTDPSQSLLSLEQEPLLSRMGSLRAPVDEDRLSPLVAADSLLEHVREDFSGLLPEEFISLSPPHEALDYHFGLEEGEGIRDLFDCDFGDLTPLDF

Usually AC50 stands for the midpoint of the concentration-response curve, whichever way the signal moves. Take `C=Cc1ccncc1`: the compound was classed as inactive in assay [1], in assay [4], in assay [5], in assay [6], in [7] and in assay [9]. In addition, the result in assay [11], in assay [13], in assay [15] and in [18] was inactive. For the same compound, the concentration at half-maximal activity (AC50) in assay [2] was 26.2 µM (active); in assay [3] it was 100 µM (active); in assay [8], 27 µM (active); in [10], 46.1 µM (active); in assay [12], 37.1 µM (active); in assay [14], 57.3 µM (active). For the same compound, the AC50 in assay [16] was 43.4 µM (active); in [17], 22.7 µM (active).
Take `CC(=O)O[C@@H]1CC2CCC1(C)C2(C)C` (stereo partly specified): the compound was called inactive in [1], in assay [2], in assay [3], in [4], in [5] and in assay [19]. Besides, the result in [6], in [8], in [9], in assay [10], in [11] and in [12] was inactive. The compound was classed as inactive in assay [13], in assay [14], in [15], in assay [16], in assay [17] and in assay [18].
Consider `CCC1(C)NC(=O)NC1=O` (stereo unspecified), for which the outcome in assay [1], in assay [2], in assay [3], in [4], in assay [5] and in assay [19] was inactive. The outcome in [6], in [8], in [9], in assay [10], in assay [11] and in assay [12] was inactive. The outcome in [13], in [14], in assay [15], in assay [16], in assay [17] and in assay [18] was inactive.
Consider `CC(C)CC(C)CC(O)CC(C)C` (stereo unspecified), for which the result in assay [1], in [2], in assay [3], in assay [4], in assay [5] and in assay [19] was inactive. Besides, the call in assay [6], in [7], in [8], in assay [9], in [10] and in assay [11] was inactive. Besides, the compound was called inactive in assay [14], in assay [15], in assay [16], in assay [17] and in assay [18].
On to `O=C(O)c1ccc(O)cc1`, for which the outcome in assay [1], in [2], in assay [3], in assay [4], in assay [5] and in [19] was inactive. In addition, the outcome in assay [6], in [7], in [8], in [10], in assay [11] and in assay [13] was inactive. The outcome in assay [14], in [15], in assay [16], in assay [17] and in assay [18] was inactive.
`CCC(C)c1cc([N+](=O)[O-])cc([N+](=O)[O-])c1OC(=O)OC(C)C` (stereo unspecified): the compound was classed as inactive in [1], in assay [3], in [4], in assay [5], in assay [8] and in [11]. In [13], the compound was classed as inactive. For the same compound, the AC50 was 49.1 µM (active) in [2]; 25.8 µM (active) in assay [19]; 39.7 µM (active) in assay [6]; 100 µM (active) in assay [7]; 100 µM (active) in [10]; 26.5 µM (active) in assay [12]. The concentration at half-maximal activity (AC50) was 26.1 µM (active) in assay [14]; 62.6 µM (active) in assay [15]; 164 µM (active) in [16]; 24.1 µM (active) in [17]; 27.1 µM (active) in [18].
As to `CC(=O)C(C)O` (stereo unspecified), the outcome in assay [1], in [2], in assay [3], in [4], in assay [5] and in assay [19] was inactive. The compound was called inactive in [6], in assay [7], in [8], in assay [10], in assay [11] and in assay [12]. For the same compound, the compound was classed as inactive in [13], in assay [14], in assay [15], in [16], in assay [17] and in [18].
On to `C=C(CC(=O)O)C(=O)O`, for which the compound was called inactive in assay [1], in assay [2], in [3], in assay [4], in assay [5] and in assay [19]. For the same compound, the outcome in assay [6], in assay [7], in [8], in assay [10], in assay [11] and in assay [12] was inactive. In addition, the outcome in assay [13], in [14], in assay [15], in assay [17] and in assay [18] was inactive.
